# According to ChEMBL document CHEMBL2218924, “A broad activity screen in support of a chemogenomic map for kinase signalling research and drug discovery” (Biochem J, 2013):
# Experiments:
# [1] = target: Ribosomal protein S6 kinase alpha-1 (Homo sapiens) (UniProt Q15418); conditions: at 1 µM
# [2] = target: Ribosomal protein S6 kinase alpha-1 (Homo sapiens) (UniProt Q15418); conditions: at 10 µM
# [3] = target: Ribosomal protein S6 kinase alpha-3 (Homo sapiens) (UniProt P51812); conditions: at 1 µM
# [4] = target: Ribosomal protein S6 kinase alpha-3 (Homo sapiens) (UniProt P51812); conditions: at 10 µM
# [5] = target: Ribosomal protein S6 kinase alpha-2 (Homo sapiens) (UniProt Q15349); conditions: at 1 µM
# [6] = target: Ribosomal protein S6 kinase alpha-2 (Homo sapiens) (UniProt Q15349); conditions: at 10 µM
# [7] = target: Ribosomal protein S6 kinase alpha-6 (Homo sapiens) (UniProt Q9UK32); conditions: at 1 µM
# [8] = target: Ribosomal protein S6 kinase alpha-6 (Homo sapiens) (UniProt Q9UK32); conditions: at 10 µM
# [9] = target: Mitogen-activated protein kinase 14 (Homo sapiens) (UniProt Q16539); conditions: at 10 µM
# [10] = target: Mitogen-activated protein kinase 11 (Homo sapiens) (UniProt Q15759); conditions: at 10 µM
# [11] = target: T1, Mitogen-activated protein kinase 13 (Homo sapiens) (UniProt O15264); conditions: at 10 µM
# T1 sequence (whole entry): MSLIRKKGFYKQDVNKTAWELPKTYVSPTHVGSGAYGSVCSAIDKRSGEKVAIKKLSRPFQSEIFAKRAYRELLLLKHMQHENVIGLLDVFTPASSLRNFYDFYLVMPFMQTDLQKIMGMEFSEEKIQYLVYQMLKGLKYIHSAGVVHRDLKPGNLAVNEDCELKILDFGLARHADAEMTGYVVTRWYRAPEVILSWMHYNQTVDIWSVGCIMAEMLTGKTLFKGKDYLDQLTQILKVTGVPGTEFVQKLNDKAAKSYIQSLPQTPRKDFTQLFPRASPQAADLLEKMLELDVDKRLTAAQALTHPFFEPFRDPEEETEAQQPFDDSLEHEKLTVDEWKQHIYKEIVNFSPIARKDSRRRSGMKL
# [12] = target: T2, Serine/threonine-protein kinase Sgk1 (Homo sapiens) (UniProt O00141); conditions: at 1 µM
# T2 sequence (whole entry): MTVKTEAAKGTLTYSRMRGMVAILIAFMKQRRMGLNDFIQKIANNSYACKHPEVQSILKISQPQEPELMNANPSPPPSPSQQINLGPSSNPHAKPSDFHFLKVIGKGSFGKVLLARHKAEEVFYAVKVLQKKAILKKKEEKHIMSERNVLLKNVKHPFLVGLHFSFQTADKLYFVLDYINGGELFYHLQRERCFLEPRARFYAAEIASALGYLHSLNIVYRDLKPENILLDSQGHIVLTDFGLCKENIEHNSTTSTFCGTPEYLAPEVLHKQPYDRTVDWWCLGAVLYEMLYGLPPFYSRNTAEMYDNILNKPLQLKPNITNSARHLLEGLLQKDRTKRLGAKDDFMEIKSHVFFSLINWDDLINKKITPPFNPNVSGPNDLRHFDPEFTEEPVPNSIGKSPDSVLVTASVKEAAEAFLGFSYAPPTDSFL
# [13] = target: T2, Serine/threonine-protein kinase Sgk1 (Homo sapiens); conditions: at 10 µM
# [14] = target: T3, Serine/threonine-protein kinase Sgk2 (Homo sapiens) (UniProt Q9HBY8); conditions: at 1 µM
# T3 sequence (whole entry): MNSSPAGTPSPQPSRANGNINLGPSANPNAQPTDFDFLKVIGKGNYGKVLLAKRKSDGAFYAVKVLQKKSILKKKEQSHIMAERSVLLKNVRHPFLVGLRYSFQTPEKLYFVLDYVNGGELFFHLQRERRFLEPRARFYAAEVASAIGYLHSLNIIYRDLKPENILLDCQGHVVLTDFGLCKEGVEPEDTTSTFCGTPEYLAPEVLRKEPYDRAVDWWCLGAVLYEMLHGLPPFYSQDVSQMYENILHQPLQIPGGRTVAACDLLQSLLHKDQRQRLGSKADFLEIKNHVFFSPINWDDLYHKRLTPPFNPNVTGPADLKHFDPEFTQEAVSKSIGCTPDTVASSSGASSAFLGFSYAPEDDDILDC
# [15] = target: T3, Serine/threonine-protein kinase Sgk2 (Homo sapiens); conditions: at 10 µM
# [16] = target: T4, Serine/threonine-protein kinase Sgk3 (Homo sapiens) (UniProt Q96BR1); conditions: at 10 µM
# T4 sequence (whole entry): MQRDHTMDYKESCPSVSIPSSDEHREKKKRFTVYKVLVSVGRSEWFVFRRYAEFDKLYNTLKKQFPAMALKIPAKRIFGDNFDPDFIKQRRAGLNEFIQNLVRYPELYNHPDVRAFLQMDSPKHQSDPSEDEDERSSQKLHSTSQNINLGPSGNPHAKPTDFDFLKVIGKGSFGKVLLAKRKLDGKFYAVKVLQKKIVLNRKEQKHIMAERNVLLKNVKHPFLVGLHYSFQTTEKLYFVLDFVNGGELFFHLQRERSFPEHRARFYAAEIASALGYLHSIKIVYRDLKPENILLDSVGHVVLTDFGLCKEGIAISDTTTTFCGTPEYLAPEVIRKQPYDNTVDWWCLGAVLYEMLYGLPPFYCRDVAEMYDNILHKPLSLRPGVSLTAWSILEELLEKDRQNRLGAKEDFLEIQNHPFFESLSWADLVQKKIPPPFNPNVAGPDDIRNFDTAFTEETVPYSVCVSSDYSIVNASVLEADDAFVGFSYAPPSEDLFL
# [17] = target: Serine/threonine-protein kinase SIK1 (Homo sapiens) (UniProt P57059); conditions: at 1 µM
# [18] = target: Mitogen-activated protein kinase 14 (Homo sapiens) (UniProt Q16539); conditions: at 1 µM
# [19] = target: Mitogen-activated protein kinase 11 (Homo sapiens) (UniProt Q15759); conditions: at 1 µM
# [20] = target: T1, Mitogen-activated protein kinase 13 (Homo sapiens); conditions: at 1 µM
# Sequence of Serine/threonine-protein kinase SIK1 (Homo sapiens) (P57059 whole entry): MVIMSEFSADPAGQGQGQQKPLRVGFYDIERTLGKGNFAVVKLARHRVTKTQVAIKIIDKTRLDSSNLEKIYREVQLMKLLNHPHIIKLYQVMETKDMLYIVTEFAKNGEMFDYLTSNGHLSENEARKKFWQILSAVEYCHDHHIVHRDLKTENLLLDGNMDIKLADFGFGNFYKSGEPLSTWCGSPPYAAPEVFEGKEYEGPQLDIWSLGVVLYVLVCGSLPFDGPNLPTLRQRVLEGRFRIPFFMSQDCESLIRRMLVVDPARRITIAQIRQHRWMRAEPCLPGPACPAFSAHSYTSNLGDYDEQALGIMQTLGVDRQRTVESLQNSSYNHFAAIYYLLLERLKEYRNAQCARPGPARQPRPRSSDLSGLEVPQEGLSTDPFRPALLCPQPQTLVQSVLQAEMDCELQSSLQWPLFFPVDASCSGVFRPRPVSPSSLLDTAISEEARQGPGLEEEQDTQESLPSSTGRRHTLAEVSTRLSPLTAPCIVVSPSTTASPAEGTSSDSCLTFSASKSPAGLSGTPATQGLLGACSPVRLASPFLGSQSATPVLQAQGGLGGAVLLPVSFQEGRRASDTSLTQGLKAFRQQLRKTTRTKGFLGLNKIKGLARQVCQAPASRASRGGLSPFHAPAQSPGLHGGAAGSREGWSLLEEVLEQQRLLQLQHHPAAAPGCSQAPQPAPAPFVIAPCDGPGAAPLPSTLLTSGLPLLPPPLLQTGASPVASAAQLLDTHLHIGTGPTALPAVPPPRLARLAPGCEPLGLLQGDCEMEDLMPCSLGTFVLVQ
# Sequence of Mitogen-activated protein kinase 11 (Homo sapiens) (Q15759 whole entry): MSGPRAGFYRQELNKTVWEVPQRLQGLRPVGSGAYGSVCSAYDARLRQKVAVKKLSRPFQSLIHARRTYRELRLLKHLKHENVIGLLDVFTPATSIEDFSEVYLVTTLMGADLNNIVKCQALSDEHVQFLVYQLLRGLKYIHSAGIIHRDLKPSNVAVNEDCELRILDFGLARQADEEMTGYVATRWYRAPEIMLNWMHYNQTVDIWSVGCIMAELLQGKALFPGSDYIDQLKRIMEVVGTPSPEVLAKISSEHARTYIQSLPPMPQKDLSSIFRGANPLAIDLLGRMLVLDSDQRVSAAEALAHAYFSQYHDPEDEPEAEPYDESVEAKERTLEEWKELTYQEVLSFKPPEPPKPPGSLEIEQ
# Sequence of Ribosomal protein S6 kinase alpha-3 (Homo sapiens) (P51812 whole entry): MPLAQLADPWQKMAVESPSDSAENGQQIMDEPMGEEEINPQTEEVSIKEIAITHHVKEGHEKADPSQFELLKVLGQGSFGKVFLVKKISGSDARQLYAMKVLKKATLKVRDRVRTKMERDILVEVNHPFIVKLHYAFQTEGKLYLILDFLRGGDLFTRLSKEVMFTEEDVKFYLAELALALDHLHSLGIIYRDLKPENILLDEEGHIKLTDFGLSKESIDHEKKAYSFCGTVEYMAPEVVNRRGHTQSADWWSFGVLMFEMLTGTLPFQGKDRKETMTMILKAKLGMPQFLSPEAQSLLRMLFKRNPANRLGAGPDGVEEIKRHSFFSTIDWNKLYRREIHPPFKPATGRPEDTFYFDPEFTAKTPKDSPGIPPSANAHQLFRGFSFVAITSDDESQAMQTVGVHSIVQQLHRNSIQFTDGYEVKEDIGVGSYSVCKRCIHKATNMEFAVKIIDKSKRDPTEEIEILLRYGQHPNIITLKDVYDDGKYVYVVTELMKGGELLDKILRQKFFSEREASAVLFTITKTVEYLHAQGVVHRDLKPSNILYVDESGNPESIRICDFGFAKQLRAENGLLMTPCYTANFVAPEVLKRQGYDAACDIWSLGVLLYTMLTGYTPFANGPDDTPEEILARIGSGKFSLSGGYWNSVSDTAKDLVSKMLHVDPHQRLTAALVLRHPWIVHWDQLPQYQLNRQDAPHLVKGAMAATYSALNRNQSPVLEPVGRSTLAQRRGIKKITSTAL
# Sequence of Ribosomal protein S6 kinase alpha-1 (Homo sapiens) (Q15418 whole entry): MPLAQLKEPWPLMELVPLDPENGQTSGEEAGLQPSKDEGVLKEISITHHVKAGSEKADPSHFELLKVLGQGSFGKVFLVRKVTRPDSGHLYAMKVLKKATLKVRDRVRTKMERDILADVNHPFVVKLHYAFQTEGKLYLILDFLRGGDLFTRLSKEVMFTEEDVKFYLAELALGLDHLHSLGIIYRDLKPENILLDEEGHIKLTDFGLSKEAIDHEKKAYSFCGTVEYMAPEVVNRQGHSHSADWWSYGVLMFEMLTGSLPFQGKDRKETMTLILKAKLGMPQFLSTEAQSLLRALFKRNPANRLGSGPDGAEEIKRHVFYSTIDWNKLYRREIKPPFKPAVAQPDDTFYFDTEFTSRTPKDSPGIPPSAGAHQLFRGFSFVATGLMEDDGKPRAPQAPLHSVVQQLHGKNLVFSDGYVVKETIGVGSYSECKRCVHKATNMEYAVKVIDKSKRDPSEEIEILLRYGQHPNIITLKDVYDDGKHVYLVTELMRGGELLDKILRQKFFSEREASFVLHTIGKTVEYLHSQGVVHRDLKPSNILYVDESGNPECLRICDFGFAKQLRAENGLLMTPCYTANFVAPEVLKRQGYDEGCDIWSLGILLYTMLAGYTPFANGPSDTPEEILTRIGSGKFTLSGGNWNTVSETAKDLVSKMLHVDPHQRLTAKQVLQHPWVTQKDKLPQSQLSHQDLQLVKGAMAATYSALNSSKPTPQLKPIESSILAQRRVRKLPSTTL
# Sequence of Ribosomal protein S6 kinase alpha-6 (Homo sapiens) (Q9UK32 whole entry): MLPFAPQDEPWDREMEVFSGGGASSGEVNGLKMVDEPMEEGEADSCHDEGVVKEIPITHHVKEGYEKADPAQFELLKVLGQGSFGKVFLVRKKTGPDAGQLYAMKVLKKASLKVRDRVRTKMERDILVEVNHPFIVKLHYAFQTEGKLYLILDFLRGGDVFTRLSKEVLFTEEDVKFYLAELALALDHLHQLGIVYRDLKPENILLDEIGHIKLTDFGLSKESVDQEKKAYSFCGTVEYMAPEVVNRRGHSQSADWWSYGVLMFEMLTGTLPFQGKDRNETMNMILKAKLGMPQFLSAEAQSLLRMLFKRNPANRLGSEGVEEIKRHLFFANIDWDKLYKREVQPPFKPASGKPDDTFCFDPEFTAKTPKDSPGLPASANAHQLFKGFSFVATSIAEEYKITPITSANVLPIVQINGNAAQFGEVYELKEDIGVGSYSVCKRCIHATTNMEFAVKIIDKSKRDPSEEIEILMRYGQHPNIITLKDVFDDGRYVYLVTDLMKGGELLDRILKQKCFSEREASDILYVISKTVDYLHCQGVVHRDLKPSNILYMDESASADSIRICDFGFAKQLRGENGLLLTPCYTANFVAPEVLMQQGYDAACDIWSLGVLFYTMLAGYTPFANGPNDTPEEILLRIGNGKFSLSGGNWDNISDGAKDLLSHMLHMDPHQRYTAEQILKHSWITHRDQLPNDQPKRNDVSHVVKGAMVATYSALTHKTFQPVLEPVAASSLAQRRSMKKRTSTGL
# Sequence of Ribosomal protein S6 kinase alpha-2 (Homo sapiens) (Q15349 whole entry): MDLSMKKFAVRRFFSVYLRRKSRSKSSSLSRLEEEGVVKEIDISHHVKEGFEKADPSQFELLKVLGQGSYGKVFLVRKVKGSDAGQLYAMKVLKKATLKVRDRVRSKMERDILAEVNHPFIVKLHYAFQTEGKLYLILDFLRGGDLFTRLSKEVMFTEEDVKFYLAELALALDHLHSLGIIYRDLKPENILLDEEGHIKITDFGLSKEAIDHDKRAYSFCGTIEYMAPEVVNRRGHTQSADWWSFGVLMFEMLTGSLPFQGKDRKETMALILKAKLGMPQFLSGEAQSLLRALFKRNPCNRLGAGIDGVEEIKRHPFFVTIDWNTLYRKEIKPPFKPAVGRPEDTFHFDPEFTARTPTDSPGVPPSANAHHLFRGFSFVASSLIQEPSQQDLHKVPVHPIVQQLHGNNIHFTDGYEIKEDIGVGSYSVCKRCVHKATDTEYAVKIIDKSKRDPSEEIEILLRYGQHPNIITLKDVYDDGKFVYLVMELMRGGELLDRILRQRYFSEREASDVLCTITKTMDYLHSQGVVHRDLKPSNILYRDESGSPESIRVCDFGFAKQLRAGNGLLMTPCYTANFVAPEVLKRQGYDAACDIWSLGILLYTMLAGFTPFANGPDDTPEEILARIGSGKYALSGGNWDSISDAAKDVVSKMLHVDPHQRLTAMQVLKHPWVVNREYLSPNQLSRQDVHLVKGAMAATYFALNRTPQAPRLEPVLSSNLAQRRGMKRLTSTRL
# Sequence of Mitogen-activated protein kinase 14 (Homo sapiens) (Q16539 whole entry): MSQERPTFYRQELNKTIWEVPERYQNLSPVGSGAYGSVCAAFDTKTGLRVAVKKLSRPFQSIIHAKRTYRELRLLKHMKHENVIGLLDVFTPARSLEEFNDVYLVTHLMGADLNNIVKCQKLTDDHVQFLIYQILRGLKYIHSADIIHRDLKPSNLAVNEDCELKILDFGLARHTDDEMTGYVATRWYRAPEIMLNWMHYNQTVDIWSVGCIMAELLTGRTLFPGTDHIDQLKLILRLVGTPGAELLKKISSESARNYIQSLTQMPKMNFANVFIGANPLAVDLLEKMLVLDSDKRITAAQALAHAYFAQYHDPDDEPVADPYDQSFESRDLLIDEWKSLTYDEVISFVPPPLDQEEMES
SMILES,residual activity [1],residual activity [2],residual activity [3],residual activity [4],residual activity [5],residual activity [6],residual activity [7],residual activity [8],residual activity [9],residual activity [10],residual activity [11],residual activity [12],residual activity [13],residual activity [14],residual activity [15],residual activity [16],residual activity [17],residual activity [18],residual activity [19],residual activity [20]
O=C1Nc2ccccc2/C1=C1/Nc2ccccc2/C1=N\OCCC(O)CO (stereo not given),18%,12%,15%,1%,11%,2%,7%,7%,78%,77%,75%,67%,29%,63%,47%,69%,46%,,,
N#Cc1cnc2cnc(NCc3cccnc3)cc2c1Nc1ccc(F)c(Cl)c1,2%,1%,0%,-1%,0%,0%,97%,93%,89%,,95%,,,79%,63%,,101%,87%,119%,96%
Cc1cccc(-c2[nH]c(C(C)(C)C)nc2-c2ccc3c(c2)OCO3)n1,,,67%,47%,101%,97%,,,16%,64%,99%,,89%,89%,87%,98%,90%,49%,97%,106%
Cc1nc(-c2ccccc2)c(-c2ccncc2)o1,88%,97%,60%,64%,100%,92%,81%,117%,14%,58%,103%,107%,86%,126%,89%,91%,138%,57%,105%,107%
O=C1c2ccccc2-[n+]2ccc3c([nH]c4ccccc43)c21,97%,116%,55%,50%,101%,90%,95%,102%,85%,89%,96%,88%,95%,73%,76%,80%,116%,87%,94%,103%
COc1cc2ncc(-c3ccccc3)nc2cc1OC,,,54%,25%,100%,68%,92%,94%,88%,,,98%,95%,96%,76%,,,92%,,
